Source: the supplement of paper PMC11732987, “Enantioselective OTUD7B fragment discovery through chemoproteomics screening and high-throughput optimisation” (Communications Chemistry, 2025)

Tests used:
Experiment in all cases: log2 ratio of Biotin-Ahx-Ub-VS probe labelling (fragment/DMSO); higher = less target engagement (more negative = stronger competition), active = hit call of the paper (q ≤ 0.05, log2 ratio ≤ -1)
Settings in all cases: compound concentration: 200 uM; treatment time: 3 h
USP19 = target: T1, USP19 (UniProt O94966)
T1 sequence (whole entry): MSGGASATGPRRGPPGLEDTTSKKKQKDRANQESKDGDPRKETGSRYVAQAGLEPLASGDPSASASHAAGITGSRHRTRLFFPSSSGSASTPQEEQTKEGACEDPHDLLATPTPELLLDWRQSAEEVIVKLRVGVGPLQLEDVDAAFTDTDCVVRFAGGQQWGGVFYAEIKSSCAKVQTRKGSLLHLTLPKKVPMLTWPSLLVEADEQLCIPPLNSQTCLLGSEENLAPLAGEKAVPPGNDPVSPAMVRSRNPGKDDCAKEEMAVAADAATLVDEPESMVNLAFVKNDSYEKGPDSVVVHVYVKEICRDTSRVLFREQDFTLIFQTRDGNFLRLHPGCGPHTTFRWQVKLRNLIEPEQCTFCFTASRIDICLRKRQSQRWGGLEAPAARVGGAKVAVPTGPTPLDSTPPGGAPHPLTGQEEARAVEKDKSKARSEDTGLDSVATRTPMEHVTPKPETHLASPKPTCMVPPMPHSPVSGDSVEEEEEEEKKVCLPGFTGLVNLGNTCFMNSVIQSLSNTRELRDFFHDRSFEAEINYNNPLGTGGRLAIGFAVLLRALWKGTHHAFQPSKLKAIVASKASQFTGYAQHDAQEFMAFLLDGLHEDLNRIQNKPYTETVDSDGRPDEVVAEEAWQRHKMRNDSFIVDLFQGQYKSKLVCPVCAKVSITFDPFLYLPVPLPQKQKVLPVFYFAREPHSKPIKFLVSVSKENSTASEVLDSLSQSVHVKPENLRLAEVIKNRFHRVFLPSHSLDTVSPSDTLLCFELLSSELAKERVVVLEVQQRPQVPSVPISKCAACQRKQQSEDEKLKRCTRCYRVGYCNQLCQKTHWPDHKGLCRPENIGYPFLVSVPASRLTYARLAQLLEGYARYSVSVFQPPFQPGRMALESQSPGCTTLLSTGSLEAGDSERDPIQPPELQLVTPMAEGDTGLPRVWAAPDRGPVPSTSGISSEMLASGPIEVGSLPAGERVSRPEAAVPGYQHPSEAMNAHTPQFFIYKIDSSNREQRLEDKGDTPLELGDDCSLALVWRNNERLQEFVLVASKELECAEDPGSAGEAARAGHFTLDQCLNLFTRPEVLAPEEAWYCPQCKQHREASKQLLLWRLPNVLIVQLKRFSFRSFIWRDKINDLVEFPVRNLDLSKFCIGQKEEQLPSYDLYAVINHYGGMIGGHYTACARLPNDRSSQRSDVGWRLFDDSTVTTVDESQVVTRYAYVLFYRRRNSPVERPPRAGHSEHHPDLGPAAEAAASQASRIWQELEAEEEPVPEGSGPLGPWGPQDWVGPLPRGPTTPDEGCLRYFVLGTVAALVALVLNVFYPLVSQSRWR
Outline: (§1)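 Labelled DUBs from HEK293T lysate were NeutrAvidin-enriched, digested with LysC and trypsin, and run by diaPASEF LC-MS/MS. Before that, each 495 µg sample in Tris/CHAPS/IGEPAL buffer with protease inhibitors was treated in triplicate with fragment at 200 µM or vehicle for 3 h, then with Biotin-Ahx-Ub-VS at 0.5 µM final for 1 h. Values are average log2 ratios of fragment over vehicle by unpaired t-test, based on global-median-normalised Spectronaut label-free quantities from proteins with ≥2 unique peptides.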

USP22 = target: T2, USP22 (UniProt Q9UPT9)
T2 sequence (whole entry): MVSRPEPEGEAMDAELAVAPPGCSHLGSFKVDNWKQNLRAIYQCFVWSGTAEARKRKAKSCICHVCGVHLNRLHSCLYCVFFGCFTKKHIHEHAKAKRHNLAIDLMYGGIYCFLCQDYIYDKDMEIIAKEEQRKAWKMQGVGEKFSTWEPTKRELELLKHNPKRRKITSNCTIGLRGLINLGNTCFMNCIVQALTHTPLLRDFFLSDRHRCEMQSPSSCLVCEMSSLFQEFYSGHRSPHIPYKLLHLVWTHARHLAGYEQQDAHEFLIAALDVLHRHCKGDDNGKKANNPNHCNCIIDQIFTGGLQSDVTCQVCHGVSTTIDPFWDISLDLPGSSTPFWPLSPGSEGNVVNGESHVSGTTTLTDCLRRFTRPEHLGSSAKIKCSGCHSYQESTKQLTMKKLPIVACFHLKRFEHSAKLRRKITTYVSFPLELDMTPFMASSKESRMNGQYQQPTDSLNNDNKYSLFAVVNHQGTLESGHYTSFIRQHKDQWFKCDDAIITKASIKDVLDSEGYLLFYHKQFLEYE
Outline: as §1

USP24 = USP24 (UniProt Q9UPU5)
USP24, sequence (Q9UPU5 whole entry): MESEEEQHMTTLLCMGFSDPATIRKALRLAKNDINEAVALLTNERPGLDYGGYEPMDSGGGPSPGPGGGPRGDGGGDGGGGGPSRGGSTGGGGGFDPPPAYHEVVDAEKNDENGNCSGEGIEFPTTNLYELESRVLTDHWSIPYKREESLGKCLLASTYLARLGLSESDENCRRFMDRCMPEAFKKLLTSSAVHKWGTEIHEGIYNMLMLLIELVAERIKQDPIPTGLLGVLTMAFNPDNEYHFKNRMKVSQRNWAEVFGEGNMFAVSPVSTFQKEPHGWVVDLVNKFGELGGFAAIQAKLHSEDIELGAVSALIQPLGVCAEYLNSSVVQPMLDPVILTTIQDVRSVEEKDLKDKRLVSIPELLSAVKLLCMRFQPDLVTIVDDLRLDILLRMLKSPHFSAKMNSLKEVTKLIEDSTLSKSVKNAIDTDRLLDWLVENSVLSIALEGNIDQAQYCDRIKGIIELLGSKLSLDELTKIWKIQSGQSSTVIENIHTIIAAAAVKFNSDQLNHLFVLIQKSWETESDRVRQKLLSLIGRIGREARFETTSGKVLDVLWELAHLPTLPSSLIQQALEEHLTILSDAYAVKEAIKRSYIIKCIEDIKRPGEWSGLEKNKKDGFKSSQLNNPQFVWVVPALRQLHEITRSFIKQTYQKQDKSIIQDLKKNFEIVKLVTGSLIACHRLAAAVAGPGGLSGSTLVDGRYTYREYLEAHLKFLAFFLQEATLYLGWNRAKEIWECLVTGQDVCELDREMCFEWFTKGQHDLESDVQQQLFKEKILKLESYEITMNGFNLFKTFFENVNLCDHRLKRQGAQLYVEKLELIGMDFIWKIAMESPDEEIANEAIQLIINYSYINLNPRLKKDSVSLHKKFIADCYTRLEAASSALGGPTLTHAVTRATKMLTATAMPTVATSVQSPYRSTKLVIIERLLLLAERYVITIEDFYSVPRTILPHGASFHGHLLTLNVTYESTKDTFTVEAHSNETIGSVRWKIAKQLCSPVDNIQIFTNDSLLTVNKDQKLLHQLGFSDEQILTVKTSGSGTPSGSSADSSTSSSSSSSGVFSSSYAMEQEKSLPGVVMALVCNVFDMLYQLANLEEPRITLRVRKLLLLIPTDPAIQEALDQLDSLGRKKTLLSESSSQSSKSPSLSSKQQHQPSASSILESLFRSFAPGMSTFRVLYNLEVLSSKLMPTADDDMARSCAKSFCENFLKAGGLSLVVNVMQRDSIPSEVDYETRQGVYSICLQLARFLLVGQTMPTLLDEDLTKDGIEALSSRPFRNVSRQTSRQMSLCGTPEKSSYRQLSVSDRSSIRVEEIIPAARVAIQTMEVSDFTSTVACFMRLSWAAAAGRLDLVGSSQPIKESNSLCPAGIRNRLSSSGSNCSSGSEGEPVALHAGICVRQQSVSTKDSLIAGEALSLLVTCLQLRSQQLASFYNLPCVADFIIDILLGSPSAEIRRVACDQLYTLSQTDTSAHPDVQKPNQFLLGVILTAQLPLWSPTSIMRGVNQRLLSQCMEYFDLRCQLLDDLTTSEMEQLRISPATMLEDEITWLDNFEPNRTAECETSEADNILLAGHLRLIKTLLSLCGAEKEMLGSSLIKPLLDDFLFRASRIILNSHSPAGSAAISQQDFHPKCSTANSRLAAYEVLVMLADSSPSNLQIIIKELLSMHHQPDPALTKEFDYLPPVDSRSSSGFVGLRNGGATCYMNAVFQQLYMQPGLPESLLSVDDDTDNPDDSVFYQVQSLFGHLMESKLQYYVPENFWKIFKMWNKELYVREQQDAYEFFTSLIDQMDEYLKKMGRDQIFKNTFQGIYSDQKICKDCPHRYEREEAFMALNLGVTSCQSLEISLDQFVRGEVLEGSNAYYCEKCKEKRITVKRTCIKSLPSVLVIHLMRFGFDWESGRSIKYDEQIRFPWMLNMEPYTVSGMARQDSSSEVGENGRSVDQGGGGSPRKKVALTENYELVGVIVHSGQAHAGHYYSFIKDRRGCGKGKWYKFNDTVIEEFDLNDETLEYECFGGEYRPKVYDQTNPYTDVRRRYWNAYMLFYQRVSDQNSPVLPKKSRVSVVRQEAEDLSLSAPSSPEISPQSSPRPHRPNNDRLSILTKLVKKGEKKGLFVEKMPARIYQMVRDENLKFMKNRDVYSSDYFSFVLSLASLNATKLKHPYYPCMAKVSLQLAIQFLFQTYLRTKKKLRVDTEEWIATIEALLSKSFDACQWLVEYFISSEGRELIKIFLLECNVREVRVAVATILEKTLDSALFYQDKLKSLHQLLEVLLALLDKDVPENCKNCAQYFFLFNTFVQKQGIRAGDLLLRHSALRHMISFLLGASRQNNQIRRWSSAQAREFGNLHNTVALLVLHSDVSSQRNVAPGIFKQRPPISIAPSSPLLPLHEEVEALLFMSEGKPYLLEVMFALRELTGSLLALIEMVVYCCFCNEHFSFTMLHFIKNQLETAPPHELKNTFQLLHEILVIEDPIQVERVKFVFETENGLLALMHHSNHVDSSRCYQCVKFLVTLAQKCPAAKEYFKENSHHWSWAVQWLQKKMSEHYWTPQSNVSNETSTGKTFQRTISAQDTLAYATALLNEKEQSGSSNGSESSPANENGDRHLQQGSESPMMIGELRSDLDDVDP
Outline: as §1

USP25 = target: T3, USP25 (UniProt Q9UHP3)
T3 sequence (whole entry): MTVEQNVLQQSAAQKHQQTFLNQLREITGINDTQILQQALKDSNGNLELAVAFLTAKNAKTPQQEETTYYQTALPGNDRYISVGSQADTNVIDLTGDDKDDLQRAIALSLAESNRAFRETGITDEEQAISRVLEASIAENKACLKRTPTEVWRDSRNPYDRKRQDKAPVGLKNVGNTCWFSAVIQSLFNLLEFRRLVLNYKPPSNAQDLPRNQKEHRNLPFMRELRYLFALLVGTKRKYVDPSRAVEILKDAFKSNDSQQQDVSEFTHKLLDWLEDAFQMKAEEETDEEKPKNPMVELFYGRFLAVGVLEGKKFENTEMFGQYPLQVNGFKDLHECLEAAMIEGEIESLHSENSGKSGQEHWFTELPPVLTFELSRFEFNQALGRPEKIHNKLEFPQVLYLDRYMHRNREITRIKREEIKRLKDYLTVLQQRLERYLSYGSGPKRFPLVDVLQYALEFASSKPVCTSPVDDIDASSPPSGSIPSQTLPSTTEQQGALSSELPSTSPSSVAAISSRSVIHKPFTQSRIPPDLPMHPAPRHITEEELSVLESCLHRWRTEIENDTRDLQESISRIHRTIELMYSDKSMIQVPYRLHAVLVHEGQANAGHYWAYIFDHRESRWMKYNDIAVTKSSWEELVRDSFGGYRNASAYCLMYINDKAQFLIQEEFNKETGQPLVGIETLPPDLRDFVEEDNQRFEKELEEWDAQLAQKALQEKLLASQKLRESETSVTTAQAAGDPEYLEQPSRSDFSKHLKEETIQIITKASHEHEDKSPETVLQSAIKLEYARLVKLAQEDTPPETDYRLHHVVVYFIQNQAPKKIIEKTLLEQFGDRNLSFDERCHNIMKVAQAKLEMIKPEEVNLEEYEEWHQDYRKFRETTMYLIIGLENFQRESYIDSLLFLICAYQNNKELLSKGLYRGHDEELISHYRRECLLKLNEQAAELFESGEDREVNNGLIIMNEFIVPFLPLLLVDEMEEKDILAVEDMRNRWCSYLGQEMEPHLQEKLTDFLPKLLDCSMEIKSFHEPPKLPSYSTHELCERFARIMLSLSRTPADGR
Outline: as §1

USP28 = target: T4, USP28 (UniProt Q96RU2)
T4 sequence (whole entry): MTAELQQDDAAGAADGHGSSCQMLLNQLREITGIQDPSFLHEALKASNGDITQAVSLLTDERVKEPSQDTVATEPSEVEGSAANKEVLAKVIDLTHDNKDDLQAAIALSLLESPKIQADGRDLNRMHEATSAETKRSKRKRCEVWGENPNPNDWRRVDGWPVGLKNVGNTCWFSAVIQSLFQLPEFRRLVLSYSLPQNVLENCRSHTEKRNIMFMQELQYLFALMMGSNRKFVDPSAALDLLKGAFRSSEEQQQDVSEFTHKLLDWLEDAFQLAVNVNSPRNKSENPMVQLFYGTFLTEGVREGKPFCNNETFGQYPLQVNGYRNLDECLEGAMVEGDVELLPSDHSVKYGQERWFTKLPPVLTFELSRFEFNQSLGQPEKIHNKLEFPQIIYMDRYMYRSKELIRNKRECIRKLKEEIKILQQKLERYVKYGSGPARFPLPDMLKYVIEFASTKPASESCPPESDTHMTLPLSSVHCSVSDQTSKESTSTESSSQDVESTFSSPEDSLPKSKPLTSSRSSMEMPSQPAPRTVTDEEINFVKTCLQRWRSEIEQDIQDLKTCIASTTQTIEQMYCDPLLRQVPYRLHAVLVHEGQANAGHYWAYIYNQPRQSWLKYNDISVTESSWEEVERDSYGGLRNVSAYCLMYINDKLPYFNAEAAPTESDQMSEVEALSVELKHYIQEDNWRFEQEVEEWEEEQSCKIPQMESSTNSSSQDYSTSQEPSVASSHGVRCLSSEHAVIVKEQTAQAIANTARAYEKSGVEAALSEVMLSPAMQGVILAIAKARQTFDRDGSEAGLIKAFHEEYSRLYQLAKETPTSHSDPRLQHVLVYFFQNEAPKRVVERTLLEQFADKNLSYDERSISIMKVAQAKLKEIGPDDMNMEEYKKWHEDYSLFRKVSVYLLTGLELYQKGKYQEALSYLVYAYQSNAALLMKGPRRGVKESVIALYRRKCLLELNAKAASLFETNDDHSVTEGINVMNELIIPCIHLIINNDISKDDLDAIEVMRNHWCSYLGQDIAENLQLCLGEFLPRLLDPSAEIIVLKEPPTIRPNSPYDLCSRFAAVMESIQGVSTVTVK
Outline: as §1

Measured: log2 ratio of Biotin-Ahx-Ub-VS probe labelling

C[C@@H](NC(=O)CCl)c1cccc(C#N)c1
inactive: USP19 -0.157 | USP22 0.031 | USP24 -0.254 | USP25 -0.569 | USP28 -0.723
